Test results: PubChem BioAssay (NCATS)
Records with an inconclusive call do not appear. Calls of active or inactive are those of the source. Calls follow the shape of the dose curve; as a rule, active = well fitted inhibition curve with a large enough effect; inconclusive = small, poorly fitted or top-dose-only effect; inactive = no such curve, though single readings can be large or run the other way.

Molecular target: Retinal dehydrogenase 2 (Homo sapiens) (UniProt O94788)
Assay: qHTS for Inhibitors of the Aldehyde Dehydrogenase Family (ALDH1A2) Confirmation screens (AID 2061314); also: nearly all actives have a fitted effect of over 65% in size
Conditions: ALDH1A2 enzyme inhibition qHTS confirmation; series mostly up to 45.9 µM; activity, negative = inhibition: at the top concentration
% is scaled to controls: 0 for no effect and ±100 for the full control effect.

activity, negative = inhibition, inactive:
COc1cncc(Nc2cnc3ccc(-c4ccc(F)cc4)nn23)c1 -15.6%
COc1ccc(-c2nc(C(=O)Nc3ccc(C(C)=O)cc3)nn2-c2cccc(Cl)c2)cc1 -13.7%
COc1ccc(OC)c(S(=O)(=O)Nc2ccc3[nH]c(=O)[nH]c3c2)c1 -6.5%
Cc1ccc(S(=O)(=O)N2CCC(C(=O)Nc3ccc(Oc4ccccc4)cc3)CC2)cc1 -10%
O=C(c1nccc2ccccc12)N1CCc2nc3cc[nH]n3c(=O)c2C1 3.35%
CCc1ccc(C(=O)c2cnc3ccc(C)cc3c2S(=O)(=O)c2ccc(OC)cc2)cc1 -15.4%
O=c1c2cn[nH]c2nc(SCc2cccc(Br)c2)n1-c1ccc(Cl)cc1 -14.6%
COC(=O)c1cc(C)nc2c1c(=O)nc(SCc1ccccc1C)n2C1CC1 -0.142%
O=C(c1n[nH]c2ccccc12)N1CCCC(Cc2noc(-c3cnccn3)n2)C1 (stereo unspecified) -14.7%
O=c1cc2nc(-c3ccccc3)nc(SCc3cccc(Br)c3)n2[nH]1 -3.29%
COc1ccc(-c2ccc(C(=O)Nc3cccc(C(F)(F)F)c3)cc2)nn1 -12.4%
CCOC(=O)c1ccccc1NC(=O)c1cnc(N2CCOCC2)c2ccccc12 4.38%
O=S(=O)(Nc1ccc(OC(F)(F)F)cc1)c1ccc(N2CCCCS2(=O)=O)cc1 -17.4%
Cc1ccc(-c2nnc3ccccc3c2C(=O)Nc2cccc(C(F)(F)F)c2)cc1 -4.09%

outcome, inactive:
Cc1ccc(CN(C(=O)COc2ccc([N+](=O)[O-])cc2)c2ccccn2)cc1
Cc1nn(-c2ccc3nncn3n2)c(C)c1CCC(=O)Nc1ccc(OC(F)(F)F)cc1
